Legend:
Experiment in all cases: PBM binding z-score (relative to random genomic background probes); higher = stronger binding; sequences stand for … in GC…GCGATTGACAGCGTAGAATGAAGG
[1] = tested on: FXR:RXRa (NR concentration 270 nM, RXRa partner concentration 90 nM)
Summary of the method: (§1)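 Antibodies against each partner of ligand-free nuclear receptor dimers (one per run) detected binding on custom Agilent 4×180K protein-binding microarrays after 1 h incubation. The double-stranded probes had 34-nt variable regions carrying direct-repeat seeds, single-nucleotide variants, half-site ablations and random human genomic background sequences. Binding z-scores, from regression-normalized fluorescence, use the random background probes as reference.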

[2] = tested on: LXRa:RXRa (NR concentration 270 nM, RXRa partner concentration 90 nM)
Summary of the method: as §1

[3] = tested on: LXRa homodimer (NR concentration 270 nM)
Summary of the method: as §1

[4] = tested on: LXRb:RXRa (NR concentration 270 nM, RXRa partner concentration 90 nM)
Summary of the method: as §1

[5] = tested on: LXRb homodimer (NR concentration 270 nM)
Summary of the method: as §1

[6] = tested on: PPARa:RXRa (NR concentration 270 nM, RXRa partner concentration 90 nM)
Summary of the method: as §1

[7] = tested on: PPARg:RXRa (NR concentration 180 nM, RXRa partner concentration 90 nM)
Summary of the method: as §1

[8] = tested on: PPARg:RXRa 270nM:90nM, anti-RXR (NR concentration 270 nM, RXRa partner concentration 90 nM)
Summary of the method: as §1

[9] = tested on: PPARg:RXRa 30nM:10nM, anti-RXR (NR concentration 30 nM, RXRa partner concentration 10 nM)
Summary of the method: as §1

[10] = tested on: PPARg:RXRa 90nM:30nM, anti-RXR (NR concentration 90 nM, RXRa partner concentration 30 nM)
Summary of the method: as §1

[11] = tested on: PPARg:RXRa DBDmut IVT, anti-RXR (DBD mutation: RXRa K156A/R161A, NR concentration 270 nM, RXRa partner concentration 90 nM)
Summary of the method: as §1

[12] = tested on: PPARg:RXRa IVT, anti-PPARg (NR concentration 270 nM, RXRa partner concentration 90 nM)
Summary of the method: as §1

[13] = tested on: PPARg DBDmut:RXRa IVT, anti-PPARg (DBD mutation: PPARg1 K132A/R137A, NR concentration 270 nM, RXRa partner concentration 90 nM)
Summary of the method: as §1

[14] = tested on: PPARg DBDmut IVT, anti-PPARg (DBD mutation: PPARg1 K132A/R137A, NR concentration 270 nM)
Summary of the method: as §1

[15] = tested on: PPARg homodimer (NR concentration 180 nM)
Summary of the method: as §1

[16] = tested on: PXR:RXRa (NR concentration 270 nM, RXRa partner concentration 90 nM)
Summary of the method: as §1

[17] = tested on: PXR homodimer (NR concentration 270 nM)
Summary of the method: as §1

[18] = tested on: RARa:RXR (NR concentration 270 nM, RXRa partner concentration 90 nM)
Summary of the method: as §1

[19] = tested on: RARa homodimer (NR concentration 270 nM)
Summary of the method: as §1

[20] = tested on: RARb:RXRa (NR concentration 270 nM, RXRa partner concentration 90 nM)
Summary of the method: as §1

| Sequence | PBM binding z-score [1] | PBM binding z-score [2] | PBM binding z-score [3] | PBM binding z-score [4] | PBM binding z-score [5] | PBM binding z-score [6] | PBM binding z-score [7] | PBM binding z-score [8] | PBM binding z-score [9] | PBM binding z-score [10] | PBM binding z-score [11] | PBM binding z-score [12] | PBM binding z-score [13] | PBM binding z-score [14] | PBM binding z-score [15] | PBM binding z-score [16] | PBM binding z-score [17] | PBM binding z-score [18] | PBM binding z-score [19] | PBM binding z-score [20] |
| --- | --- | --- | --- | --- | --- | --- | --- | --- | --- | --- | --- | --- | --- | --- | --- | --- | --- | --- | --- | --- |
| TCAGACACGTGAAGGTAACTCAGGTACGCAGTCG | 0.454 | 1.57 | -0.182 | 0.638 | -0.58 | 0.588 | 0.903 | 1.81 | 3.41 | 2.58 | 2.01 | 0.0169 | -0.15 | -0.175 | 0.0115 | 0.416 | -0.294 | 0.632 | -0.256 | 0.338 |
| CCTACTGGACCATCAGGTCATTGATATCAACGTT | 1.87 | 1.86 | 2.81 | 2.53 | 1.02 | 2.43 | 1.14 | 1.97 | 0.798 | 1.68 | 2.13 | 2.58 | 0.468 | 0.568 | 2.23 | 2.09 | 1.45 | 2.25 | 1.47 | 1.97 |
| CCTGCTAGGTGATGGTCAGCTAATCTACAGTATG | -0.61 | -0.646 | -0.557 | -0.682 | -0.584 | -0.449 | -0.12 | -0.449 | -0.178 | -0.369 | 1.57 | 1.13 | -1.09 | -0.973 | -0.218 | -0.725 | -0.701 | -0.72 | -0.885 | 0.079 |
| GCATATAGGTAATACATGGTGAAAGTCCGATTGT | -0.0336 | 0.0177 | 0.188 | -0.279 | -0.173 | 0.369 | 0.96 | 0.694 | 0.313 | 0.476 | 3.87 | 2.35 | 0.904 | 0.833 | 0.511 | 0.00943 | 0.145 | 0.174 | 0.397 | -0.202 |
| TCGAGTAAGTTAGTCGGGGCATTCAGCCAACATA | -1.52 | -0.541 | -0.717 | -0.128 | -0.869 | 0.00256 | -0.588 | 0.158 | 0.928 | 0.486 | 0.848 | -0.156 | -0.534 | -0.684 | -0.634 | -0.346 | -0.239 | -0.154 | -0.863 | -0.272 |
| ACTCGGAGGACGAAGGTCAGAGCTACGCCAGTGA | 0.736 | 1.2 | -0.109 | 0.941 | -0.551 | 2.3 | 2.67 | 3.52 | 1.07 | 3.02 | -0.0159 | 0.85 | -1.22 | -0.524 | 1.01 | 1.4 | -0.0782 | 1.77 | 0.154 | 2.81 |
| CCTGCTAGGTCAATGGTCATCTAAAGCAGCTCGC | 2.9 | 2.28 | 0.085 | 1.68 | 0.00102 | 3.22 | 4.71 | 5.48 | 3.24 | 5.52 | 4.11 | 3.89 | -0.358 | -0.372 | 1.1 | 1.35 | -0.609 | 2.05 | -0.14 | 3.75 |
| GCTAGTTCGTCAGTAAAAGGTCACACACCGGTCG | 3.31 | 4.47 | 4.75 | 4.05 | 0.683 | 4.56 | 1.96 | 3.56 | 1.55 | 3.22 | 0.269 | 1.84 | 0.221 | 0.516 | 5.83 | 5.56 | 1.64 | 6.4 | 3.07 | 4.08 |
| ACAGACAGCTGATGAAGGTAACTCAGGCTATCAT | -0.294 | -0.43 | -0.191 | -0.692 | -0.451 | -0.305 | 0.649 | -0.383 | -0.233 | 0.0374 | -0.796 | -0.158 | 0.246 | 0.14 | 0.00151 | -0.216 | -0.158 | 0.0124 | 0.287 | -0.232 |
| TCTATTAGTTGATTAGGGCAACCCAAACAGCGGA | 0.851 | 0.543 | 0.334 | 0.826 | 0.771 | 1.09 | 0.509 | 1.97 | 3.86 | 2.89 | 1.83 | 1.56 | 1.32 | 1.89 | 0.811 | 0.65 | 0.299 | 0.776 | 1.44 | 0.917 |
